CtBP-E1A inh: blocks the CtBP interaction with E1A; 340,000 compounds, 0.49% hits; activity change, % (no concentration beside the values); AlphaScreen GST-E1A/His-CtBP binding, 1536-well; hits give low values; in the data active = activity change below about -65%; inconclusive = mostly about -30% to -63%; note: % is set by controls: 0 for no effect and ±100 for the full control effect
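Homogeneous bead-based format: GST-tagged E1A captured on glutathione donor beads, His-tagged CtBP on nickel acceptor beads; compounds precede bead addition by 2 h at 37 °C.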
Six1-Eya2 inh: inhibitors of human Six1/Eya2 interaction; AID 651725; 360,000 compounds, 0.56% hits; activity change, % (no concentration beside the values); Q15475+O00167; AlphaScreen GST-Six1/His-Eya2 binding, biochemical; hits give low values; in the data active = activity change below about -65%; inconclusive = mostly about -30% to -63%; note: % is set by controls: 0 for no effect and ±100 for the full control effect
Target sequence (O00167 whole entry, looked up): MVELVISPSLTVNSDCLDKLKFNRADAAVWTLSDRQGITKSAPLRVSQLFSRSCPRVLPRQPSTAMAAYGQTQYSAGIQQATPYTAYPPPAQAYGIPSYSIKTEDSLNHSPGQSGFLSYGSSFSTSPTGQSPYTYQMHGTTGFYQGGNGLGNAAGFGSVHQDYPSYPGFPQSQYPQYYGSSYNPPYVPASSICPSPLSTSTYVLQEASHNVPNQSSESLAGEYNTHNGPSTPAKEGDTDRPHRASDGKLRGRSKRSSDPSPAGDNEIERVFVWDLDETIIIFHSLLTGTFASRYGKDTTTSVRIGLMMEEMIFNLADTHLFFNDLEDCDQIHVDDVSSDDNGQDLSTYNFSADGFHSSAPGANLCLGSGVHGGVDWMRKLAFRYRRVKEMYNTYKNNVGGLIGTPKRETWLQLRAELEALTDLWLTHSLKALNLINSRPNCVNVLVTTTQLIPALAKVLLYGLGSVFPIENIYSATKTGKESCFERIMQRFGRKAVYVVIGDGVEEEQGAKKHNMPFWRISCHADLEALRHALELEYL
Target sequence (Q15475 whole entry, looked up): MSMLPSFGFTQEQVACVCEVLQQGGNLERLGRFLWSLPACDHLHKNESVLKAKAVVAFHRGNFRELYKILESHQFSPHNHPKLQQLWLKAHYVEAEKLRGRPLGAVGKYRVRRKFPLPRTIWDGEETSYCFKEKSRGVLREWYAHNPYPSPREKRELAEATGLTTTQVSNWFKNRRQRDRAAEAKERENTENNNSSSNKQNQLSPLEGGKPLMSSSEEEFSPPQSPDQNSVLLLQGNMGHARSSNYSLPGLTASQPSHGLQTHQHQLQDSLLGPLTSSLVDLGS
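GST-Six1 + His-Eya2 (5X stock: 250/500 nM); Tris pH 8.0, 300 mM NaCl, 0.05% BSA, 0.02% Tween 20; GSH donor/Ni acceptor beads; 1 h 37 °C dark; AlphaScreen readout.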
ATXN2 expr inh: inhibitors of ATXN2 expression. HEK-293 ATXN2-luciferase reporter, luminescence, 24 h. Potency, µM (highest dose often 57 µM), inactives show at the highest dose activity change, negative = inhibition, most hits filed as inhibitors. 360,000 compounds, 0.72% hits; note: potency is the fitted concentration of half-maximal effect; % is set by controls: 0 for no effect and ±100 for the full control effect; nearly all actives have a fitted effect of over 55% in size
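ATXN2-luciferase reporter cells (luciferase flanked by upstream and downstream ATXN2 gene portions) were treated 24 h at 37 °C with compounds at up to 57 uM. SteadyGlo luminescence gave expression; GF-AFC fluorescence gave viability.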
ATXN viability: cell viability loss in ATXN counter-screen | S2 cells (HEK-293 line with an ATXN2-luciferase reporter) viability, CellTiter-Fluor protease fluorescence, 24 h | Potency, µM (top dose mostly 56.7 µM), usual class: cytotoxic | 400,000 compounds, 0.49% hits | AID 651635; note: potency is the fitted concentration of half-maximal effect; nearly all actives have a fitted effect of over 40% in size
TGFb SMAD3 inh: blocks TGF-b signaling | HepG2 CAGA-GFP TGF-b/SMAD3 reporter, GFP fluorescence, 18 h; TGF-beta stimulated, 500 pg/mL final | Potency, µM (doses to about 46.1 µM), inactives show at the highest dose activity, negative = inhibition, actives largely listed as inhibitors | 410,000 compounds, 1.2% hits; note: potency is the fitted concentration of half-maximal effect; % is set by controls: 0 for no effect and ±100 for the full control effect; nearly all actives have a fitted effect of over 65% in size
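Smad-responsive CAGA-GFP expression was quantified in HEPG2 cells exposed to compounds and 500 pg/mL final TGF-beta for 18 h at 37 degrees C; unstimulated wells defined full inhibition.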
HepG2 viability: HepG2 cytotoxicity, counter-screen for TGF-b inhibitors; HepG2 CAGA-GFP viability, ATP luminescence, 18 h; Potency, µM (top dose mostly 46.1 µM), for the others: at the highest dose activity change, negative = cytotoxicity, most hits filed as cytotoxic; 410,000 compounds, 0.76% hits; AID 588856; note: potency is the fitted concentration of half-maximal effect
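HepG2 CAGA-GFP cells (1000/well, DMEM with 1% FBS) received compound, then TGF-beta at 500 pg/mL final, and were incubated 18 hours at 37 degrees C. Viability was read by CellTiter-Glo luminescence. Media-only wells were set as complete cell-killing and DMSO as no toxicity.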
Starred values were filed as active, the others as inactive; i = inactive; ? = inconclusive; · = not tested or not shown. An excerpt weighted towards active compounds, which were near 2.8% of everything screened. Unless noted, calls come from the whole dose curve; as a rule, active = well fitted curve in the direction sought with a large enough effect; inconclusive = small, poorly fitted or top-dose-only effect, or another doubt; inactive = no such curve, though single readings can be large; an effect the other way counts as inactive or inconclusive.

SMILES	CtBP-E1A inh	Six1-Eya2 inh	ATXN2 expr inh	ATXN viability	TGFb SMAD3 inh	HepG2 viability
COc1ccccc1Nc1nn2c(=O)c3ccc(C(=O)NCc4ccc(F)cc4)cc3nc2s1	·	·	?	?	3.16µM*	3.98µM*
Oc1[nH]c2ccccc2c1N=NC(=S)N1CCOCC1	-65.8*	-91.7*	·	3.16µM*	7.08µM*	3.16µM*
CC(=O)c1sc(NC(=O)C2(F)C(F)(F)C(F)(F)C(F)(F)C(F)(F)C2(F)F)nc1C	5.7	-2.3	6.31µM*	?	2.82µM*	-46.4%
O=C(CSc1nnc2c(Cl)cc(C(F)(F)F)cn12)NCc1ccc(F)cc1	6.9	-7.7	1.0%	i	2.5%	-0.4%
Cc1c(Cl)cccc1NC(=O)Cn1nnc2sc3c(c2c1=O)CCCC3	·	·	7.3%	i	1.7%	-11.1%
CCN(CC)c1cc(C)c2cc(NC(=O)/C=C/c3ccccc3Cl)ccc2n1	·	·	28.2µM*	·	?	-80.5%
COC(=O)c1cc(=O)n(-c2ccccc2)c(=Nc2ccccc2)s1	-18.0	4.7	?	?	17.8µM*	-60.4%
O=Cc1ccc2ccc3cccnc3c2n1	-93.4*	-68.6*	-0.5%	i	?	-19.9%
COc1cc(NCCCCC(C)N)c2nccc(C)c2c1 (stereo not drawn)	-11.0	-14.8	·	?	?	-54.0%
N#Cc1cccc(NC(=O)c2cc(C3CCCCN3S(=O)(=O)c3cccc4cccnc34)on2)c1 (stereo not drawn)	-2.5	-7.8	4.6%	?	-1.9%	-6.8%
COc1cc(NC(=O)Nc2nc(C(N)Cc3ccc(C(F)(F)F)cc3)cs2)cc(OC)c1OC (stereo not drawn)	-8.0	-25.1	?	?	11.2µM*	-106.5%
COc1ccc(NC(=O)NCCCN2CCN(c3ccccc3F)CC2)cc1	-0.3	0.4	-11.1%	i	0.0%	-5.7%
CC(=O)Nc1ccc2nc(-c3ccccn3)[nH]c2c1	?	?	4.5%	i	-3.6%	-31.0%
CCc1ccc(Nc2cc(C)nc3nc(Cc4ccc(Cl)cc4)nn23)cc1	·	·	?	?	12.6µM*	-76.7%
Cc1ccc(Cn2cnc3c(cnn3C(C)(C)C)c2=O)cc1F	·	·	·	·	-15.1%	-74.4%
COC(=O)CCn1nnc(-c2ccc(C(C)C)cc2)n1	21.1	12.4	0.501µM*	i	-2.6%	2.4%
CC1CCN(C(=O)Cn2cc(SCc3cccc(F)c3)c3ccccc32)CC1	·	·	·	·	-29.0%	-22.9%
COc1cc(NC(=O)C2CCCN(S(=O)(=O)c3ccc4c(c3)CCCN4C(C)=O)C2)cc(OC)c1 (stereo not drawn)	-65.1*	?	-10.4%	i	?	-24.8%
Cc1c(N=Nc2c(-c3ccc([N+](=O)[O-])cc3)[nH]n(C(N)=S)c2=O)cccc1[N+](=O)[O-]	-3.8	-14.3	?	?	8.91µM*	-22.6%
CCOC(=O)c1nn(-c2ccccc2)c(=O)c2c(N)scc12	15.2	60.2	-13.2%	i	-19.2%	-98.0%
Cn1nnnc1Sc1ncnc2scc(-c3cccc(C(F)(F)F)c3)c12	·	·	14.1µM*	15.8µM*	?	-111.7%
CCc1cc(C(=O)NCC2Cc3cc(-c4ccccc4C(C)=O)ccc3O2)no1 (stereo not drawn)	·	·	·	i	·	·
C[C@@H]1[C@H](O)[C@@H](C)C=CC=CC=CC=CC=CC=CC=C[C@H](O[C@@H]2O[C@H](C)[C@H](O)[C@H](N)[C@@H]2O)C[C@@H]2O[C@](O)(C[C@@H](O)C[C@@H](O)[C@H](O)CC[C@@H](O)C[C@@H](O)CC(=O)O[C@H]1C)C[C@H](O)[C@@H]2C(=O)O	·	·	34.3%	·	·	·
CC(=NNC(=S)N1CCCCC1)c1cccc(C)n1	-0.4	-91.0*	?	?	0.355µM*	-52.7%
COc1ccc(Cc2c(-c3ccccc3)nc3ccc(Cl)cn23)c(C)c1	-4.5	-0.6	6.9%	?	?	-13.3%
SMILES	CtBP-E1A inh	Six1-Eya2 inh	ATXN2 expr inh	ATXN viability	TGFb SMAD3 inh	HepG2 viability
C/C(=C(\CCOC(=O)c1ccccc1)SS/C(CCOC(=O)c1ccccc1)=C(/C)N(C=O)Cc1cnc(C)nc1N)N(C=O)Cc1cnc(C)nc1N	·	·	·	i	·	·
CN(C)/C=C/C(=O)c1ccc(-n2cccc2)cc1	-7.4	-5.4	16.2%	i	-4.6%	-14.1%
O=C(NNc1c2ccccc2nc2ccccc12)c1ccc(O)cc1O	-84.1*	-83.6*	2.9%	?	?	-0.8%
NC(=O)C1CCCc2c1[nH]c1ccc(Cl)cc21 (stereo not drawn)	·	·	-18.0%	·	·	·
COc1ccc(C(=O)c2cn(Cc3ccc(F)cc3)c3ccc(C)cc3c2=O)cc1	·	·	?	17.8µM*	?	-6.8%
CCc1c(C)nc2nc(-c3ccccc3)nn2c1NCc1ccc(C)cc1	·	·	-14.8%	i	?	-103.9%
N=c1n(CCN2CCCC2)c2ccccc2n1CC(O)c1ccc(Cl)c(Cl)c1 (stereo not drawn)	·	-2.7	·	·	?	-118.5%
CC1(C)C2CCC1(C)C(NC(=O)COC(=O)c1ccc(S(C)(=O)=O)c([N+](=O)[O-])c1)C2 (stereo not drawn)	·	·	·	·	5.01µM*	6.31µM*
Cc1c(CC(=O)N[C@@H](C)C(=O)O)c(=O)oc2cc3occ(-c4ccccc4)c3cc12	·	-69.3*	·	i	0.7%	0.8%
COc1cc(NC(=O)CN2C(=O)COc3ccc(S(=O)(=O)N4CCCC4)cc32)cc(OC)c1	-77.4*	?	5.3%	i	-2.6%	-12.0%
Oc1ccc(N2CCN(Cc3ccc(OCCCN4CCCCC4)cc3)CC2)cc1	-18.5	-28.7	-22.1%	?	4.7%	3.9%
CCN(CC)S(=O)(=O)c1cccc(C(=O)N/N=C/c2ccc(O)c(O)c2O)c1	-93.5*	-90.7*	-25.1%	i	?	-40.2%
O=C(NCc1ccc2c(c1)OCO2)c1nc(S(=O)(=O)Cc2ccccc2F)ncc1Cl	·	-14.1	·	·	11.2µM*	15.8µM*
CCOCCOC(=O)c1[nH]c2c(c1C)C(=O)CC(c1ccccc1)C2 (stereo not drawn)	1.4	7.9	-14.3%	?	?	-23.5%
C/C(C/C(C)=C1/SC(=S)NC1=O)=C1\SC(=S)NC1=O	?	-70.9*	5.0%	i	14.1%	20.2%
CC(C)(C)NC(=O)CCN(/N=C/c1ccccc1)C1=NS(=O)(=O)c2ccccc21	-65.3*	?	0.5%	i	0.0%	14.9%
c1ccc(CNCCCNCCCCNCCCNCc2ccccc2)cc1	-7.9	22.9	28.2µM*	?	?	7.94µM*
CCOC(=O)c1cc(CC)sc1NC(=O)c1ccc(N2C(=O)CCC2=O)cc1	16.7	9.0	-3.3%	i	-0.6%	3.55µM*

Bioassay records: PubChem BioAssay, National Center for Advancing Translational Sciences (NCATS)
